# Source: PubChem BioAssay (EPA / NIEHS)
# Records with an inconclusive call do not appear. The source made the active and inactive calls. How the source made its calls, unless noted: active means hit-call score of the fitted dose curve at least 0.9, where 1 is the maximum; inactive means score below 0.9.
# System: not listed separately
# Test: CCTE_Harrill_HTTr_Apoptosis_MCF7: CCTE's 6-hour Apoptosis Assessment for the High-Throughput Transcriptomics (HTTr) Platform, in MCF-7 cells cultured in DMEM + 10% fetal bovine serum, Harrill Lab (AID 2284011)
# Conditions: not given
# Summary of the method: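 MCF-7 cells in DMEM + 10% FBS exposed 6 h to chemicals over an eight-point dilution series. Caspase-3/7 activation imaged by high-content CellEvent Green staining; fitted bidirectionally versus DMSO.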
# Tumor necrosis factor (Homo sapiens), sequence (P01375 whole entry, looked up): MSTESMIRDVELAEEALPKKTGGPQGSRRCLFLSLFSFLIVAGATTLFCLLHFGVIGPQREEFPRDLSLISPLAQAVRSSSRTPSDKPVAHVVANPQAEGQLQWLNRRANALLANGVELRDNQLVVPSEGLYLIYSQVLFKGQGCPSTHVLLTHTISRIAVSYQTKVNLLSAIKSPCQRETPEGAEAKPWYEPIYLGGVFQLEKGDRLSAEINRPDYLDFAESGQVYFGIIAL
row,Structure (SMILES),outcome
1,O=C(O)Cc1c[nH]c2ccccc12,inactive
2,O=[N+]([O-])c1ccc2nc[nH]c2c1,inactive
3,CC(C)CC(=O)O,inactive
4,Cc1cc(O)cc(C)c1Cl,inactive

# System: not listed separately
# Test: CCTE_Harrill_HTTr_CellCount_MCF7: CCTE's Cell Proliferation Assessment for the High-Throughput Transcriptomics (HTTr) Platform, Harrill Lab (AID 2284012; active means hit-call score of the fitted dose curve at least 0.9, where 1 is the maximum;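 further: count of Hoechst-stained nuclei per well by high-content imaging in MCF-7 cells; cells exposed to compound for six hours; intended direction is loss of nuclei count meaning fewer cells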)
# Conditions: not given
# Summary of the method: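 Chemicals in eight-point dilution series are added to MCF-7 cells for six hours, nuclei are stained with Hoechst and imaged, and per-well nuclei counts are fitted in both directions relative to DMSO controls.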
row,Structure (SMILES),outcome
1,CCCc1c(OCCCCc2nn[nH]n2)ccc(C(C)=O)c1O,inactive
2,Clc1ccccn1,inactive
3,O=C(O)Cc1c[nH]c2ccccc12,inactive
4,NCc1ccccc1,inactive
5,Cc1cc(O)cc(C)c1Cl,inactive
6,CN(C)CCCN1c2ccccc2CCc2ccc(Cl)cc21,inactive

# Read-out: not listed separately
# Test: BSK_BT_PBMCCytotoxicity: PBMC Cytotoxicity Assessment in the BioMAP Diversity Plus: BT Assay (AID 2284225);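 further: PBMC viability measured by Alamar Blue dye reduction fluorescence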
# Conditions: primary human B cells with PBMC
# Summary of the method: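 PBMC (75,000/well) pretreated with compound 1 h, then activated with SEB and TSST-1 (20 ng/mL each final), incubated 90 h; Alamar Blue added 6 h, fluorescence read at 546/580 nm. Fitted relative to DMSO.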
row,Structure (SMILES),outcome
1,CCCCCCCCCCC1CO1 (stereo not given),inactive
2,Cc1cccnc1,inactive
3,CC(C)CC(=O)CC(C)CC(C)C (stereo not given),inactive
4,CN(C)CCC(c1ccc(Cl)cc1)c1ccccn1 (stereo not given),inactive

# Read-out: Secreted IgG (sIgG), gene 3500
# Test: BSK_BT_sIgG: BioMAP Diversity Plus: BT Assay for Secreted IgG (sIgG) Biomarker Activity (AID 2284226)
# Conditions: primary human B cells with PBMC
# Summary of the method: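 Read-out: ELISA for secreted IgG after 24 h of chemical exposure in a B cell plus PBMC co-culture. Values reflect upward-direction fitting against DMSO negative controls.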
row,Structure (SMILES),outcome
1,CCCCCCCCCCC1CO1 (stereo not given),inactive
2,Cc1cccnc1,inactive
3,CC(C)CC(=O)CC(C)CC(C)C (stereo not given),inactive
4,CN(C)CCC(c1ccc(Cl)cc1)c1ccccn1 (stereo not given),inactive

# Read-out: not listed separately
# Test: BSK_BT_Bcell_Proliferation: Viability Assessment in the BioMAP Diversity Plus: BT Assay for B cell Proliferation (AID 2284227)
# Conditions: primary human B cells with PBMC
# Summary of the method: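 SRB-based protein staining (0.1% SRB after 10% TCA fixation, 560 nm) quantifies proliferation in human B cells co-cultured with PBMC, 72 h post-dosing, with signal gain scored relative to DMSO negative control.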
row,Structure (SMILES),outcome
1,CCCCCCCCCCC1CO1 (stereo not given),inactive
2,Cc1cccnc1,inactive
3,CC(C)CC(=O)CC(C)CC(C)C (stereo not given),inactive
4,CN(C)CCC(c1ccc(Cl)cc1)c1ccccn1 (stereo not given),inactive

# Read-out: Interleukin 17A (IL17A), IL17A (gene 3605)
# Test: BSK_BT_xIL17A: BioMAP Diversity Plus: BT Assay for Interleukin 17A (IL17A) Biomarker Activity (AID 2284229)
# Conditions: primary human B cells with PBMC
# Summary of the method: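 Co-culture of human B cells and PBMC, dosed for 24 h in 96-well format. Secreted IL-17A measured with Luminex xMAP; gain-direction fitting against DMSO as baseline.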
row,Structure (SMILES),outcome
1,CCCCCCCCCCC1CO1 (stereo not given),inactive
2,Cc1cccnc1,inactive
3,CC(C)CC(=O)CC(C)CC(C)C (stereo not given),inactive
4,CN(C)CCC(c1ccc(Cl)cc1)c1ccccn1 (stereo not given),inactive

# Read-out: Tumor necrosis factor (Homo sapiens) (UniProt P01375)
# Test: BSK_BT_xTNFa: BioMAP Diversity Plus: BT Assay for Tumor necrosis factor alpha (TNF-alpha) Biomarker Activity (AID 2284230)
# Conditions: primary human B cells with PBMC
# Summary of the method: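 Compounds were added to a B cell plus PBMC co-culture, and after 24 h secreted TNF-alpha was quantified with Luminex xMAP technology, with responses fitted upward from the DMSO control.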
row,Structure (SMILES),outcome
1,CCCCCCCCCCC1CO1 (stereo not given),inactive
2,Cc1cccnc1,inactive
3,CC(C)CC(=O)CC(C)CC(C)C (stereo not given),inactive
4,CN(C)CCC(c1ccc(Cl)cc1)c1ccccn1 (stereo not given),inactive

# Read-out: Vascular cell adhesion molecule 1 (VCAM1), VCAM1 (gene 7412)
# Test: BSK_MyoF_VCAM1: BioMAP Diversity Plus: MyoF Assay for Vascular cell adhesion molecule 1 (VCAM1) Biomarker Activity (AID 2284231)
# Conditions: primary human lung fibroblasts
# Summary of the method: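 Primary human lung fibroblasts (BioMAP MyoF system) dosed with chemical, VCAM-1 measured by ELISA 24 hours later. Fitted in the positive direction against DMSO; parallel SRB staining assessed cytotoxicity.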
Structure (SMILES),AC50,outcome
CCCCCCCCCCC1CO1 (stereo not given),30.7 µM (active),–
Cc1cccnc1,–,inactive
CC(C)CC(=O)CC(C)CC(C)C (stereo not given),–,inactive
CN(C)CCC(c1ccc(Cl)cc1)c1ccccn1 (stereo not given),–,inactive

# Read-out: Collagen I, COL1A1 (gene 1277)
# Test: BSK_MyoF_CollagenI: BioMAP Diversity Plus: MyoF Assay for Collagen I Biomarker Activity (AID 2284238)
# Conditions: primary human lung fibroblasts
# Summary of the method: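 Primary human lung fibroblasts (MyoF system) treated 24 h; Collagen I quantified by ELISA and fitted in positive direction against DMSO. Parallel SRB total-protein staining assessed overt cytotoxicity.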
Structure (SMILES),AC50,outcome
CCCCCCCCCCC1CO1 (stereo not given),31.8 µM (active),–
Cc1cccnc1,–,inactive
CC(C)CC(=O)CC(C)CC(C)C (stereo not given),–,inactive
CN(C)CCC(c1ccc(Cl)cc1)c1ccccn1 (stereo not given),–,inactive

# Read-out: Collagen III, COL3A1 (gene 1281)
# Test: BSK_MyoF_CollagenIII: BioMAP Diversity Plus: MyoF Assay for Collagen III Biomarker Activity (AID 2284239)
# Conditions: primary human lung fibroblasts
# Summary of the method: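 Primary human lung fibroblasts (BioMAP MyoF system) exposed 24 h. Collagen III measured by ELISA; positive-direction fit relative to DMSO.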
Structure (SMILES),AC50,outcome
CCCCCCCCCCC1CO1 (stereo not given),31.2 µM (active),–
Cc1cccnc1,–,inactive
